# From PubChem BioAssay (NCATS)
# Unmarked numbers belong to inactive results. Results filed as inconclusive are left out. Where a call stands in place of a potency, no number is given. The source made the active and inactive calls. Unless noted, calls come from the whole dose curve.
# Legend:
# [1] = target: Cytochrome P450 1A2 (Homo sapiens) (UniProt P05177); experiment: p450-cyp1a2 (AID 410); note: potency is the fitted concentration of half-maximal effect
# Summary of the method: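 Luminescent readout of luciferin formed from Luciferin-ME by human CYP1A2; data normalized against complete inhibition by 57 uM furafylline. Enzyme 20nM, substrate 100uM at Km, 100mM KPO4 buffer, 60 min reaction at room temperature.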
# [2] = target: Glucocorticoid receptor (Homo sapiens) (UniProt P04150); experiment: GR-GFP Redistribution (AID 450;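 active = compounds whose dose series gives a full or clear partial fitted curve of increased nuclear translocation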; note: potency is the fitted concentration of half-maximal effect); conditions: U2OS GR-GFP nuclear translocation, laser cytometry, 2 h
# Chain of Glucocorticoid receptor (Homo sapiens) (P04150 whole entry, looked up, the tested form may be a part): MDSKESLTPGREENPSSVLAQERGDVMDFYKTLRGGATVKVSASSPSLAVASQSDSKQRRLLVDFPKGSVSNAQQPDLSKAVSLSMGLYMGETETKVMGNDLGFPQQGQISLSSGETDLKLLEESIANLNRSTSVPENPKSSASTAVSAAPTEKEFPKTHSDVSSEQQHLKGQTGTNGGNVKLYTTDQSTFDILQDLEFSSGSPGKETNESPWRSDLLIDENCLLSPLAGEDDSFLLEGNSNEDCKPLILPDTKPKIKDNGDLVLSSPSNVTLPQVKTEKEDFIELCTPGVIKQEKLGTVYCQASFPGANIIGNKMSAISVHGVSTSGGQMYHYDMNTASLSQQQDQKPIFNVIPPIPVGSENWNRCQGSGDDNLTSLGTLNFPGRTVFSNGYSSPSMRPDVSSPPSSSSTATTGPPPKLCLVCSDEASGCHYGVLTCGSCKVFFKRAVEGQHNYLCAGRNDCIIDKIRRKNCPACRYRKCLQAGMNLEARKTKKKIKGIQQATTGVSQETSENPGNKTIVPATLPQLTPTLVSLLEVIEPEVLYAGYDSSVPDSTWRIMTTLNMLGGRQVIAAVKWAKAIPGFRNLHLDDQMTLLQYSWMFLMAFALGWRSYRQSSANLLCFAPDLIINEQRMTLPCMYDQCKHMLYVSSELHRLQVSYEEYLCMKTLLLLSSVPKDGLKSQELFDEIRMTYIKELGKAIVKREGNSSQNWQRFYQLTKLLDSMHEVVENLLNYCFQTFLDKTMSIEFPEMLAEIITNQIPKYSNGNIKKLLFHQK
# [3] = target: Glucocorticoid receptor (Homo sapiens) (UniProt P04150); experiment: GR-EFC Redistribution (AID 451); conditions: CHO-K1 GR-EFC translocation, beta-gal luminescence, 2 h; note: potency is the fitted concentration of half-maximal effect
# Summary of the method: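 CHO-K1 cells expressing nuclear EA and GR-ED fragments of b-gal; compounds titrated up to 46 uM final, 2 h at 37 C. GR nuclear translocation read as complemented b-gal luminescence after 1 h RT detection.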
# [4] = target: Mitogen-activated protein kinase 10 (Mus musculus) (UniProt Q61831); experiment: JNK3 AlphaScreen Assay (AID 530; active = well fitted curve in either direction with a large enough effect, not every such curve was filed as active;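 note: kinase came from lysate of stimulated human HepG2 cells; signal reports phosphorylation of biotinylated GST-cJun 1-79 at Ser73 with 10 µM ATP; series mostly up to about 57 µM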)
# Summary of the method: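 Pre-activated (IL-1β/TNFα) JNK3 in HepG2 lysates phosphorylates biotin-GST-cJun(1-79), 10 uM ATP; anti-phospho-cJun(Ser73) AlphaScreen read at room temperature, pH 7.6 Tris buffer. Compounds pre-incubated 15 min as titrations.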
# [5] = target: 3',5'-cyclic-AMP phosphodiesterase 4B (Homo sapiens) (UniProt Q07343); experiment: qHTS Assay for Inhibitors of PDE-IV (AID 607; active = well fitted activation curve with a large enough effect in the main read-out, with a control signal flat, not every such curve was filed as active)
# Chain of 3',5'-cyclic-AMP phosphodiesterase 4B (Homo sapiens) (Q07343 whole entry, looked up): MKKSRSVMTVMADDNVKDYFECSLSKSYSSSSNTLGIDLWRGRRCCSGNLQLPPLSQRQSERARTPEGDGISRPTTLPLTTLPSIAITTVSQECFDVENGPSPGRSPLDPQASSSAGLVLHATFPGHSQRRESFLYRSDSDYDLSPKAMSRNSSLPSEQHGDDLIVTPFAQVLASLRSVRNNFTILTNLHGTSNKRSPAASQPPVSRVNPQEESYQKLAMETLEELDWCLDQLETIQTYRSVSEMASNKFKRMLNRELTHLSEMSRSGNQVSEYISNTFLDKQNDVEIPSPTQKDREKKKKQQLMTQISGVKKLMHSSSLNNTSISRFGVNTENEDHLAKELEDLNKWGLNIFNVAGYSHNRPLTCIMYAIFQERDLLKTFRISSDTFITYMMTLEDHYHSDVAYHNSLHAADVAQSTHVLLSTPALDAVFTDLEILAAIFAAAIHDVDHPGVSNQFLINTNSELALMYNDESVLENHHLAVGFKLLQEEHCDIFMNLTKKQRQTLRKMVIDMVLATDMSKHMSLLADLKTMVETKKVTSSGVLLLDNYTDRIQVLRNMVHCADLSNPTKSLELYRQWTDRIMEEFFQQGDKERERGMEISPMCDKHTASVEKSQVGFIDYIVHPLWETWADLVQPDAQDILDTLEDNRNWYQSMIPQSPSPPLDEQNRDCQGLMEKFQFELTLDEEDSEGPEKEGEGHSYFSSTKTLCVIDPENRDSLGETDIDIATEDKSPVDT
# Summary of the method: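 Live HEK293 cells with a modified cyclic nucleotide-gated (CNG) channel report intracellular cAMP via membrane-potential dye fluorescence (ex 535/em 590 nm). Endogenous PDE-IV was targeted. Compounds were tested at up to 22.9 uM final; RO 20-1724 100 uM served as control.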
# [6] = target: DNA dC->dU-editing enzyme APOBEC-3G (Homo sapiens) (UniProt Q9HC16); experiment: qHTS for inhibitors of Vif-A3G interactions: Validation (AID 588379; active = well fitted curve in the direction sought with a large enough effect; an effect the other way counts as inactive or inconclusive)
# Chain of DNA dC->dU-editing enzyme APOBEC-3G (Homo sapiens) (Q9HC16 whole entry, looked up): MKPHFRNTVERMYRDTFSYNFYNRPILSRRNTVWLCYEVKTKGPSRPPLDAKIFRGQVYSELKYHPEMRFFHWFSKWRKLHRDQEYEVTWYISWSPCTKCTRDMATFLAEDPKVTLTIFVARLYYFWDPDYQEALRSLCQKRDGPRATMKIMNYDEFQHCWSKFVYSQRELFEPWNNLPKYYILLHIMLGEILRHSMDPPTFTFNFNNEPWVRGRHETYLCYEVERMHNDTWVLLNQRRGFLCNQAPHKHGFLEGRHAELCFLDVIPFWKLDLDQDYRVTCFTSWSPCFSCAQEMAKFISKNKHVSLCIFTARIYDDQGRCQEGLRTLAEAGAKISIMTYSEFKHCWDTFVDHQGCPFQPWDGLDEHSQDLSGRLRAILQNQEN
# Summary of the method: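 HeLa cells stably expressing Vif and A3G-eYFP, 700 cells/well, incubated overnight at 37 deg C, then exposed to compound overnight at 37 deg C. Inhibition of Vif-mediated degradation read as increased yellow fluorescence (Ex 488/Em 500-530) by laser-scanning cytometry.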
# [7] = Confirmatory qHTS for small molecule stabilizers of the endoplasmic reticulum resident proteome: Secreted ER Calcium Modulated Protein (SERCaMP) assay (AID 1508628; active = well fitted curve in the direction sought with a large enough effect; an effect the other way counts as inactive or inconclusive; note: series mostly up to about 76 µM; nearly all actives have a fitted effect of over 40% in size)
# Summary of the method: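 SH-SY5Y cells stably expressing GLuc-SERCaMP, treated 16 h with compound (primary 1.53, 7.67, 38.3 uM; confirmation 11 concentrations, up to 76.6 uM), then 100 nM thapsigargin for 4 h. Secreted Gaussia luciferase in medium read by coelenterazine luminescence.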
# Chain of Cytochrome P450 1A2 (Homo sapiens) (P05177 whole entry, looked up): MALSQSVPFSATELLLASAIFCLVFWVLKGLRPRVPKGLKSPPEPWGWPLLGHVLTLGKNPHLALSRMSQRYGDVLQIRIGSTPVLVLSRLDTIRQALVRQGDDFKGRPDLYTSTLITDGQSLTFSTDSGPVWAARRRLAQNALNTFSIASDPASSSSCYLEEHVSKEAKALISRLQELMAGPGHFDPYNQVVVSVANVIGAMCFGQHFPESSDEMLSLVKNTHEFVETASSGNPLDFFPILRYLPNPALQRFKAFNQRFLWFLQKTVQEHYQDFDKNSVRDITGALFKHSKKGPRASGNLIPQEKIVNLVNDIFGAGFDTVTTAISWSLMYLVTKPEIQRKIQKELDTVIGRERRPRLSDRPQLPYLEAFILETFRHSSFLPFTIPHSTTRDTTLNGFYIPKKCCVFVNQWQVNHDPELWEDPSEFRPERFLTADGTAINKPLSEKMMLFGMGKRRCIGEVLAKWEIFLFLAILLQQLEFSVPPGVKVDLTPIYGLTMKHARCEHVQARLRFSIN
structure (smiles),measurement,setting,value
Oc1ccc2c3c1O[C@H]1c4c(c5ccccc5n4Cc4ccccc4)C[C@]4(O)[C@H](C2)N(CC2CC2)CC[C@@]314,Potency,[1],31.6 µM (active)
same,Potency,[2],> 46 µM
same,Potency,[3],> 46 µM
same,outcome,[4],inactive
same,Potency,[5],inactive
same,Potency,[6],inactive
same,Potency,[7],inactive
